SNCA expr inh: reduces expression of the alpha-synuclein gene. HEK-293 SNCA-luciferase knock-in, luminescence, 24 h. Potency, µM (top dose mostly 57.2 µM), most hits filed as inhibitors. 140,000 compounds, 0.17% hits; also: nearly all actives have a fitted effect of over 45% in size
KDM5B inhibitor: blocks human KDM5B histone demethylase activity | Potency, µM (highest dose often 57.7 µM), hits mostly inhibitors | KDM5B demethylase, FDH-coupled NADH fluorescence (FDH is formaldehyde dehydrogenase) | AID 1347165 | 220,000 compounds, 2.6% hits | Q9UGL1; also: nearly all actives have a fitted effect of over 70% in size
Target sequence (Q9UGL1 whole entry, looked up): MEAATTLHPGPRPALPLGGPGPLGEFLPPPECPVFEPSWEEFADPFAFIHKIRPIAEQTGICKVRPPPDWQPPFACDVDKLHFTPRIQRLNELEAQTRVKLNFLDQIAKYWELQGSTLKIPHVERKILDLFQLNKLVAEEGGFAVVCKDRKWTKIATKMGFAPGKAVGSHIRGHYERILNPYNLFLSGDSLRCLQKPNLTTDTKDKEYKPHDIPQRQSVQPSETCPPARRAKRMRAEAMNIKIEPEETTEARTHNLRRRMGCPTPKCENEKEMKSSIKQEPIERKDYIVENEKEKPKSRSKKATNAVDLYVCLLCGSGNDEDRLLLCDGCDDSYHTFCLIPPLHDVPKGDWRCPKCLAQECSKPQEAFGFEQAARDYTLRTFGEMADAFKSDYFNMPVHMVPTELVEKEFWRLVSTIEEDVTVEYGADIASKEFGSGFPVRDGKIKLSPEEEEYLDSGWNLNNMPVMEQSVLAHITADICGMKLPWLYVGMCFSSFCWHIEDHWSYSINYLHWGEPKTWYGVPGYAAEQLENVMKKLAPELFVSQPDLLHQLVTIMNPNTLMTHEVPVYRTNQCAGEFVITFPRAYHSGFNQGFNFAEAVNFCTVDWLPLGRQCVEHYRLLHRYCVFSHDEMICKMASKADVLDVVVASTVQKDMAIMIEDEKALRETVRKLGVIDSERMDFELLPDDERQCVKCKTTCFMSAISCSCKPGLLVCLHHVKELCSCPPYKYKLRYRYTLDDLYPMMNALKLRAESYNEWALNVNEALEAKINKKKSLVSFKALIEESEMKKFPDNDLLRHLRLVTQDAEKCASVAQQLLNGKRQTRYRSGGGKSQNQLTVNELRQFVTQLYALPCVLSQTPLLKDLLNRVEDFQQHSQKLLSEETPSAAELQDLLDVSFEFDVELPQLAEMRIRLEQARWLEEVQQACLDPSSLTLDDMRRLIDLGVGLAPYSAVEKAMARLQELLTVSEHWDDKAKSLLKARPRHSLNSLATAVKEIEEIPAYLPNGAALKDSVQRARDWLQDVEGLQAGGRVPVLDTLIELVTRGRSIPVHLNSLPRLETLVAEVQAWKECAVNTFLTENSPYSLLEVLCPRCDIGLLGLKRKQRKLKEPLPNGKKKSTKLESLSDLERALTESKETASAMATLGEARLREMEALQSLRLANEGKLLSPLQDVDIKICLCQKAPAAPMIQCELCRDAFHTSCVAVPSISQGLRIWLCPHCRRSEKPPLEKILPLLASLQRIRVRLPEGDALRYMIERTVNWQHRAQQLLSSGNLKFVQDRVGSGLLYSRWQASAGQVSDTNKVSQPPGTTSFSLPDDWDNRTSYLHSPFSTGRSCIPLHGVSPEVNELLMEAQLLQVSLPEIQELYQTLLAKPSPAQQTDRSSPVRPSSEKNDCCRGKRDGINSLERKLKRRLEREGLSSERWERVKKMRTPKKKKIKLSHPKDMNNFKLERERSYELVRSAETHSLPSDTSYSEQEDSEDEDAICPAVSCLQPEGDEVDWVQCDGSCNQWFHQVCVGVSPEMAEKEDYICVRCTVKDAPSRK
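Inhibition is measured as reduced NADH fluorescence generation from FDH coupling to formaldehyde release. Truncated KDM5BΔAP at 200 nM final acts on H3K4me3 peptide (12.5 µM in substrate mix) in pH 7.5 HEPES buffer with Tween-20, 30 min, room temperature.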
IP6K1 inh: blocks human inositol hexakisphosphate kinase 1; Q92551; IP6K1 kinase, ADP-Glo luminescence, 2 h; active compounds read low; activity change, % (series mostly up to about 58 µM); 140,000 compounds, 0.81% hits; AID 1645851; in the data active = activity change below about -25%
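ADP-Glo luminescence measures ADP made by human IP6K1 during a 2 h RT reaction with ATP/IP6 (mix at 1.3 mM/130 uM); top library doses 57.5 and 19.1 uM final.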
HEK293 viab: reduces viability of HEK-293 SNCA reporter cells | Potency, µM (doses to about 57.1 µM), actives largely listed as cytotoxic | 150,000 compounds, 0.12% hits | AID 1671193 | HEK-293-SNCA-luc viability, GF-AFC fluorescence, 24 h; also: nearly all actives have a fitted effect of over 30% in size
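Cytotoxicity counterscreen: after 24 h compound treatment of genome-edited SNCA-luciferase HEK-293 cells, live-cell protease substrate GF-AFC read by fluorescence after 30 min; activity scaled between DMSO (0%) and medium-only (-100%), curves Hill-fitted.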
IP6K1 conf: confirmation of human IP6K1 inhibitors; shares compounds with IP6K1 inh; recombinant IP6K1 kinase, ADP-Glo luminescence, 2 h; Potency, µM (top dose mostly 49 µM), usual class: inhibitors; 1,200 compounds, 13% hits; also: nearly all actives have a fitted effect of over 65% in size
Hits are given with their value; [ ] = dose if it differs, or a comment. Rows were chosen to be rich in hits. Some 2.8% of all compounds tested hit in one or more screens of this group. Unless noted, calls follow the shape of the dose curve; as a rule, active = well fitted curve in the direction sought with a large enough effect; inconclusive = small, poorly fitted or top-dose-only effect, or another doubt; inactive = no such curve, though single readings can be large; an effect the other way counts as inactive or inconclusive.

Results for COCCCNc1nc(NCc2cccc(Cl)c2)c2cnn(C)c2n1 ?
SNCA expr inh: inactive; KDM5B inhibitor: inactive; IP6K1 inh: -32; HEK293 viab: inactive; IP6K1 conf: inconclusive

How did CN[C@H](CC(C)C)C(=O)N[C@H]1C(=O)N[C@@H](CC(N)=O)C(=O)N[C@H]2C(=O)N[C@H]3C(=O)N[C@H](C(=O)N[C@H](C(=O)O)c4cc(O)cc(O)c4-c4cc3ccc4O)[C@H](O[C@H]3C[C@](C)(N)[C@@H](O)[C@H](C)O3)c3ccc(c(Cl)c3)Oc3cc2cc(c3O[C@@H]2O[C@H](CO)[C@@H](O)[C@H](O)[C@H]2O[C@H]2C[C@](C)(NCc3ccc(-c4ccc(Cl)cc4)cc3)[C@@H](O)[C@H](C)O2)Oc2ccc(cc2Cl)[C@H]1O do in these assays?
IP6K1 inh: -32.5; HEK293 viab: inactive; IP6K1 conf: inconclusive

What do the screens show for `Cc1ccc(CNS(=O)(=O)c2c(C)nc3sc(C)cn3c2=O)cc1`?
SNCA expr inh: inactive; KDM5B inhibitor: inconclusive; IP6K1 inh: -27; HEK293 viab: inactive; IP6K1 conf: inactive

What do the screens show for `COc1ccc(CNC(=O)C2CCCCN2Cc2ccc(-c3cc(F)ccc3OC)cc2)cc1` (centres undefined)?
IP6K1 inh: inactive

What do the screens show for `COc1cccc(CN(Cc2ccco2)c2cnc(S(C)(=O)=O)nc2C(=O)Nc2cccc(Cl)c2C)c1`?
SNCA expr inh: inactive; KDM5B inhibitor: inactive; IP6K1 inh: -28; HEK293 viab: inactive; IP6K1 conf: inactive

Results for CC(=O)c1ccc(NC(=O)CSc2nnc(N)s2)cc1 ?
SNCA expr inh: inactive; KDM5B inhibitor: inactive; IP6K1 inh: -31; HEK293 viab: inactive; IP6K1 conf: inactive

Results for Cc1cc(Nc2nc(N[C@@H](C)c3ncc(F)cn3)ncc2Cl)n[nH]1 ?
SNCA expr inh: inconclusive; IP6K1 inh: inactive; HEK293 viab: inconclusive; IP6K1 conf: inactive

Results for OCc1c[nH]c2ccccc12 ?
SNCA expr inh: inactive; IP6K1 inh: -27.5; HEK293 viab: inactive; IP6K1 conf: inactive

How did Cc1ccc(NC(=O)c2cc3n(n2)CC(c2ccc(Cl)cc2)OC3)cc1C (centres undefined) do in these assays?
SNCA expr inh: inconclusive; KDM5B inhibitor: inconclusive; IP6K1 inh: inactive; HEK293 viab: inactive

What do the screens show for `COc1ccc(CNC(=O)CCCn2c(C)c3cnn(-c4ccccc4)c(=O)c3c2C)cc1`?
KDM5B inhibitor: inactive

Results for COc1ccc(CCCc2nnc(SCC(=O)Nc3cccc(C)c3)o2)cc1 ?
SNCA expr inh: inactive; KDM5B inhibitor: inconclusive; IP6K1 inh: -33; HEK293 viab: inactive; IP6K1 conf: inactive

What do the screens show for `Fc1ccc(C2Cn3nnc(-c4nc(-c5ccc6c(c5)OCO6)no4)c3CO2)cc1` (centres undefined)?
SNCA expr inh: inactive; KDM5B inhibitor: inactive; IP6K1 inh: -28; HEK293 viab: inactive; IP6K1 conf: inactive

What do the screens show for `CC(=O)Oc1c(-c2ccc(NC(=O)C3CC3)cc2)c(-c2ccccc2F)nn1-c1ccccc1`?
SNCA expr inh: inactive; KDM5B inhibitor: inconclusive; IP6K1 inh: inactive; HEK293 viab: inactive

How did Cc1ccc(C(C)C)cc1OCC(=O)NC1=NCCS1 do in these assays?
KDM5B inhibitor: inactive

Results for Cc1cnc(Nc2cccc(CN3CCOCC3)c2)nc1Nc1cccc(S(=O)(=O)NC(C)(C)C)c1 ?
SNCA expr inh: inactive; IP6K1 inh: inactive; HEK293 viab: inactive; IP6K1 conf: inactive

Results for CC#C[C@@H](CC(=O)O)c1ccc(OCc2cccc(-c3ccc(C(F)(F)F)cc3)c2)cc1 ?
IP6K1 inh: -28; HEK293 viab: inactive; IP6K1 conf: inconclusive

Results for COc1cccc(NC(=O)CC2C(=O)OCCN2Cc2ccccc2)c1 (centres undefined) ?
SNCA expr inh: inactive; KDM5B inhibitor: inactive; IP6K1 inh: -48.4; HEK293 viab: inactive; IP6K1 conf: inactive

What do the screens show for `CCC1CN(Cc2nc(-c3ccc(OC)cc3F)oc2C)CCN1C(C)C` (centres undefined)?
SNCA expr inh: inactive; KDM5B inhibitor: inconclusive; IP6K1 inh: inactive; HEK293 viab: inactive

How did COc1ccc(CCNC(=O)Cn2ccn3nc(-c4ccccc4)c(CO)c3c2=O)cc1OC do in these assays?
SNCA expr inh: inactive; KDM5B inhibitor: inconclusive; IP6K1 inh: inactive; HEK293 viab: inactive

How did O=S(=O)(c1ccc(Cl)s1)N1CCOc2ccc(COCc3ccccc3)cc2C1 do in these assays?
KDM5B inhibitor: inactive

What do the screens show for `Cc1cc2cc(C(=O)N(C)Cc3ccc4nsnc4c3)ccc2o1`?
SNCA expr inh: inactive; KDM5B inhibitor: inactive; IP6K1 inh: -32; HEK293 viab: inactive; IP6K1 conf: inconclusive

Results for Cc1c(C)n(C)c2ccc(C(=O)N3CCN(c4ccccc4)CC3)cc12 ?
SNCA expr inh: inactive; KDM5B inhibitor: inactive; IP6K1 inh: -27; HEK293 viab: inactive; IP6K1 conf: inactive

Results for Cn1nnnc1Sc1ncnc2scc(-c3cc4ccccc4o3)c12 ?
IP6K1 conf: inactive

How did O=c1c2c(n(Cc3cccnc3)n1-c1ccccc1)CN(Cc1ccccc1Cl)CC2 do in these assays?
SNCA expr inh: inconclusive; KDM5B inhibitor: inconclusive; IP6K1 inh: inactive; HEK293 viab: inconclusive

Results for CN(Cc1ccc(F)cc1)c1ccc2ncc(Nc3cccc(N[S+](C)(=O)[O-])c3)n2n1 ?
SNCA expr inh: inactive; KDM5B inhibitor: inconclusive; IP6K1 inh: inactive; HEK293 viab: inactive

What do the screens show for `Cc1ccc2c(c1)N(C(=O)N1CCC(C(=O)NCc3cccc(Br)c3)CC1)CCO2`?
SNCA expr inh: inactive; KDM5B inhibitor: inactive; IP6K1 inh: -102.2; HEK293 viab: inactive; IP6K1 conf: inactive

How did Cc1ccc(NC(=O)c2ccc(CN3CC[C@H](N(C)C)C3)c(C(F)(F)F)c2)cc1Nc1nccc(-c2cncnc2)n1 do in these assays?
IP6K1 inh: inactive; HEK293 viab: inactive

How did CC1=C(C(=O)OC2CCCCC2)C(c2ccc([N+](=O)[O-])cc2)C2=C(CC(C)(C)CC2=O)N1 (centres undefined) do in these assays?
IP6K1 inh: -36; HEK293 viab: inactive; IP6K1 conf: inactive

Results for CCc1cc(CC)n(-c2nc3c(c(=O)n(Cc4ccccc4F)c(=O)n3C)n2CC)n1 ?
KDM5B inhibitor: inactive

Results for CCCSCCCNC(=O)C1CCN(c2nc3ccccc3nc2C(F)(F)F)CC1 ?
SNCA expr inh: inactive; KDM5B inhibitor: inactive; IP6K1 inh: -29; HEK293 viab: inactive; IP6K1 conf: inactive

Results for Cc1ccc(-c2cc3c(SCC(=O)N4CCN(c5ccc(F)cc5)CC4)nccn3n2)cc1 ?
KDM5B inhibitor: inactive

How did COc1ccc(C(=O)Nc2cc(C3CCCC3)nn2C)cc1 do in these assays?
SNCA expr inh: inactive; IP6K1 inh: inactive; HEK293 viab: inactive

How did O=C(CCS(=O)(=O)c1ccccc1)N(Cc1cccnc1)c1nc2ccc(F)cc2s1 do in these assays?
SNCA expr inh: inactive; KDM5B inhibitor: inconclusive; IP6K1 inh: -26.1; HEK293 viab: inactive; IP6K1 conf: inactive

Results for Cc1ccc(C(=O)N2CCC(Cc3nc(C(C)C)no3)CC2)cc1C ?
SNCA expr inh: inconclusive; KDM5B inhibitor: inactive; IP6K1 inh: -27; HEK293 viab: inactive; IP6K1 conf: inactive

How did O=C1Nc2ccc(-c3ccsc3)cc2C(=O)N2C[C@@H](NS(=O)(=O)c3ccc(F)cc3)C[C@@H]12 do in these assays?
SNCA expr inh: inactive; KDM5B inhibitor: inconclusive; IP6K1 inh: inactive; HEK293 viab: inactive

What do the screens show for `Cc1ccc(C2Cn3nnc(C(=O)N4CCC(C(=O)NC5CC5)CC4)c3CO2)cc1` (centres undefined)?
SNCA expr inh: inactive; KDM5B inhibitor: inactive; IP6K1 inh: inactive; HEK293 viab: inactive

What do the screens show for `CCCCCNC(=O)C1CCCN(c2nccc(Nc3ccccc3OC)n2)C1` (centres undefined)?
SNCA expr inh: inconclusive; IP6K1 inh: inactive; HEK293 viab: inactive[12.5 µM]
